Assay outcomes deposited in PubChem BioAssay by several laboratories.
Sampled rows, rich in hits. Any-hit rate of the full collection: about 4.3%.
Yeast superoxide – yeast age-related superoxide inhibition as caloric restriction mimetic; 330,000 tested, 0.18% active; superoxide response (% of plate mean), % at 10 µM; S. cerevisiae aged cells, superoxide DHE fluorescence; hits give low values;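 active means superoxide response under a set limit, about three screen SD below normal, cut at about 65% in these data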;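 further: yeast aged for seven days with compound at 30 °C before DHE staining; 100% = average MFI of all compound-treated wells on the plate with controls excluded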
GRIN3A LBD mod – modulators (binders) of human NR3A ligand-binding domain; AID 1259313; Tm shift relative to glycine control, % at 25 µM; 340,000 tested, 2.5% active; NR3A LBD differential scanning fluorimetry, Tm shift; 0% = protein alone, 100% = glycine-bound protein;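 active means melting temperature shift of at least 10% of the positive control shift, at one fixed dose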
NALP1 yeast inh – blocks the NALP1 inflammasome reconstituted in yeast; 280,000 tested, 0.61% active; S. cerevisiae NALP1/ASC/caspase-1 growth, X-gal OD620, 72 h; inhibition, % at 10 µM; AID 2071; in the data active means inhibition mostly above about 24%, no sharp cut-off; inactive means mostly below about 32%
UBC13 polyUb – blocks human UBC13 polyubiquitin chain formation. inhibition, % at 20 µM. AID 485273. P61088. 330,000 tested, 0.47% active. TR-FRET; in the data active means inhibition above about 45%, passing the limit was not always enough
Target sequence (P61088 whole entry, looked up): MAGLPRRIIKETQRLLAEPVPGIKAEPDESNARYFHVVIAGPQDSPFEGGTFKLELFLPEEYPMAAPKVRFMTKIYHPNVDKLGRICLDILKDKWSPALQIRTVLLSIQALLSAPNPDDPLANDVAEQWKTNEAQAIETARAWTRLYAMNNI
dFosB act – activators of mouse delta FosB homodimer | P13346 | activation, % at 25 µM | purified delta FosB, TAMRA-CDK5 oligo fluorescence polarization; percent of positive-control signal above neutral wells | 340,000 tested, 0.99% active;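 active means mean activation above about 17%, with every replicate also reaching it, limit read from the data, passing the limit was not always enough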
Target sequence (P13346 whole entry, looked up): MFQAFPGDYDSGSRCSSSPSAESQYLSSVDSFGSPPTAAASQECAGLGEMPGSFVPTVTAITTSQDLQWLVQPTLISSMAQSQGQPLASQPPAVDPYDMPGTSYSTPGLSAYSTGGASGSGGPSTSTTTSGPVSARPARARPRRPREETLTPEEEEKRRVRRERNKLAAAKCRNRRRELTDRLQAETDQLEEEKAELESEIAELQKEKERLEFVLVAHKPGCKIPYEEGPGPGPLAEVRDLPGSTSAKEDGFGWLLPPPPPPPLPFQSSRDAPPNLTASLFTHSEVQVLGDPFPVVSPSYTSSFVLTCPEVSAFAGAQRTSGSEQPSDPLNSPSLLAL
* = called active by the depositor.

`CCC1(c2ccc(F)cc2)NC(=O)N(CC(=O)Nc2ccc(-c3nc4ccc(C)cc4s3)cc2)C1=O` (stereo unspecified) gave Yeast superoxide 95.8, GRIN3A LBD mod 10.7*, NALP1 yeast inh 28.5, UBC13 polyUb -12.3 and dFosB act 11.3.
`Cc1cccc(NC(=O)COc2ccc(/C=C\c3[nH]c(=O)[nH]c(=O)c3[N+](=O)[O-])cc2)c1` gave Yeast superoxide 91.7, GRIN3A LBD mod 10.1*, NALP1 yeast inh 1.1, UBC13 polyUb -5.7 and dFosB act -3.2.
For O=C(Nc1ccc(N=Nc2ccccc2)cc1)c1ccc(Cl)cc1Cl the results were Yeast superoxide 124.4, GRIN3A LBD mod -0.1, NALP1 yeast inh -3.3, UBC13 polyUb -4.5 and dFosB act -0.2.
`c1ccc(-c2cn3c(n2)-c2ccccc2C3)cc1` gave Yeast superoxide 114.3, GRIN3A LBD mod 12.9*, UBC13 polyUb 7.7 and dFosB act 0.3.
`CC1CCCC(C)N1C(=O)COC(=O)c1ccc(Br)o1` (stereo unspecified) gave Yeast superoxide 93.6, GRIN3A LBD mod -1.0, UBC13 polyUb 17.1 and dFosB act -4.1.
Screening CC(=O)Nc1ccc(Nc2ccccc2)cc1 returned Yeast superoxide 81.3, GRIN3A LBD mod 1.1, NALP1 yeast inh 13.5, UBC13 polyUb -6.5 and dFosB act -4.7.
Screening O=C(NNc1nc(-c2ccc(Br)cc2)cs1)c1ccco1 returned Yeast superoxide 107.5, GRIN3A LBD mod -2.3, NALP1 yeast inh 11.4, UBC13 polyUb -9.4 and dFosB act 4.2.
For Cc1cc(C(=O)Nc2ccc(S(=O)(=O)N3CCCC3)cc2)cs1 the results were Yeast superoxide 82.5, GRIN3A LBD mod 0.9, NALP1 yeast inh 13.2, UBC13 polyUb 11.2 and dFosB act -13.3.
Screening O=C(NN1C(=O)/C(=C/c2ccc(O)cc2)SC1=S)c1ccccc1O returned Yeast superoxide 91.0, GRIN3A LBD mod 16.4*, NALP1 yeast inh -10.4, UBC13 polyUb -52.5 and dFosB act -0.2.
`Nc1nonc1-n1nnc(C(=O)N/N=C/c2ccco2)c1CSc1ccccc1` gave Yeast superoxide 120.2, GRIN3A LBD mod 26.5*, NALP1 yeast inh 22.1, UBC13 polyUb -7.0 and dFosB act 6.4.
Screening N#Cc1ccccc1NC(=O)C1SC(=Nc2ccccc2)C(C(=O)Nc2ccc(Cl)cc2)=C1N (stereo unspecified) returned Yeast superoxide 95.5, GRIN3A LBD mod 22.4*, NALP1 yeast inh -5.2, UBC13 polyUb -11.4 and dFosB act -6.3.
Cc1ncc(CO)c(/C=N/NC(=S)Nc2ccc(F)cc2)c1O was read as Yeast superoxide 84.8, GRIN3A LBD mod -3.4, NALP1 yeast inh 5.7, UBC13 polyUb 43.0 and dFosB act -5.6.
For COc1cc(-n2c(=O)c3ccccc3n(Cc3cccnc3)c2=O)cc(OC)c1OC the results were Yeast superoxide 112.9, GRIN3A LBD mod -3.2, UBC13 polyUb 3.6 and dFosB act 8.2.
Screening O=C(Nc1ccc(Oc2cccnc2)cc1)C1CCN(Cc2cc(Cl)ccc2O)CC1 returned Yeast superoxide 87.0, GRIN3A LBD mod 87.7*, NALP1 yeast inh 20.9, UBC13 polyUb 24.7 and dFosB act -8.8.
For CS(=O)(=O)c1ccc(C(=O)Nc2nc(-c3ccco3)c(-c3ccco3)s2)cc1 the results were GRIN3A LBD mod 19.3*, UBC13 polyUb -9.7 and dFosB act -15.9.
For Cc1n[nH]c(=S)n1/N=C/c1ccccc1OCc1ccc(Cl)cc1Cl the results were Yeast superoxide 94.7, GRIN3A LBD mod 15.5*, NALP1 yeast inh 24.5, UBC13 polyUb -17.8 and dFosB act -11.7.
For COc1cccc(C=NNc2nc3ccccc3s2)c1OC the results were GRIN3A LBD mod -4.0 and dFosB act -0.1.
Oc1ccccc1-c1nc(NCc2ccccc2)c2ccccc2n1 was read as Yeast superoxide 109.3, GRIN3A LBD mod 16.3*, NALP1 yeast inh 16.2, UBC13 polyUb 2.8 and dFosB act 0.6.
`COc1ccc(NC(=S)NC(NC(=O)c2cccc(Cl)c2)C(Cl)(Cl)Cl)c([N+](=O)[O-])c1` (stereo unspecified) gave Yeast superoxide 95.0, GRIN3A LBD mod 12.6*, NALP1 yeast inh 16.9, UBC13 polyUb -39.9 and dFosB act 13.4.
`O=C(Nc1cc(-c2ccccc2)cs1)c1ccco1` gave GRIN3A LBD mod 12.3*, UBC13 polyUb -2.9 and dFosB act -1.3.
Screening CCCCn1c(N)c(N(CCOC)C(=O)c2cc(CC)c(C)s2)c(=O)[nH]c1=O returned Yeast superoxide 90.0, GRIN3A LBD mod 1.7, UBC13 polyUb -3.6 and dFosB act -0.9.
CCC(C)N=C1CC(C)(C)CC(=O)/C1=C(/O)Cc1ccccc1 (stereo unspecified) was read as Yeast superoxide 93.4, GRIN3A LBD mod 0.4, NALP1 yeast inh 17.2, UBC13 polyUb 7.7 and dFosB act -1.2.
For O=C(NCCc1ccccc1)Nc1ccc(Cl)cc1 the results were Yeast superoxide 101.4, GRIN3A LBD mod 15.8*, NALP1 yeast inh 24.0, UBC13 polyUb -6.0 and dFosB act 2.0.
O=C(Nc1ccc(F)cc1)c1ccc(S(=O)(=O)N2CCCC2)cc1 was read as Yeast superoxide 88.1, GRIN3A LBD mod -1.2, NALP1 yeast inh 0.4, UBC13 polyUb -2.7 and dFosB act -1.1.
Screening O=S(=O)(Cc1nnnn1-c1ccccc1)c1ccc(F)cc1 returned Yeast superoxide 101.6, GRIN3A LBD mod 0.6, NALP1 yeast inh -3.5, UBC13 polyUb -1.3 and dFosB act 3.6.
Screening N#CCC(CNc1ncc(C(F)(F)F)cc1Cl)OC(=O)c1ccc(Cl)cc1 (stereo unspecified) returned Yeast superoxide 101.6, GRIN3A LBD mod 10.9*, NALP1 yeast inh -0.7, UBC13 polyUb 4.3 and dFosB act -11.1.
For O=C(NC(=S)NCc1ccccc1)C1CCCCC1 the results were Yeast superoxide 121.2, GRIN3A LBD mod 18.3*, NALP1 yeast inh 14.5, UBC13 polyUb -5.6 and dFosB act -4.4.
`CCCCNc1ncnc2c1cnn2-c1ccc(Cl)cc1` gave Yeast superoxide 84.7, GRIN3A LBD mod 0.4, UBC13 polyUb 11.6 and dFosB act -3.3.
For CCOC(=O)c1ccc(NC(=O)c2ccccc2)cc1 the results were Yeast superoxide 115.2, GRIN3A LBD mod -2.7, NALP1 yeast inh 18.9, UBC13 polyUb 5.3 and dFosB act -3.6.
For Cc1cc(C)c(OCCCNC2CCCC2)c(Br)c1 the results were Yeast superoxide 99.9, GRIN3A LBD mod 0.2, NALP1 yeast inh 25.2, UBC13 polyUb 12.4 and dFosB act -6.6.
Screening Cc1cc(S(=O)(=O)N2CCOCC2)ccc1OCC(=O)Nc1ccc(F)c(Cl)c1 returned Yeast superoxide 101.9, GRIN3A LBD mod 44.4*, NALP1 yeast inh 5.9, UBC13 polyUb 6.0 and dFosB act -1.5.
`NS(=O)(=O)c1ccc(NC(=O)Nc2ccc(C(F)(F)F)cc2)cc1` gave Yeast superoxide 95.9, GRIN3A LBD mod 19.6*, NALP1 yeast inh 28.0 and UBC13 polyUb 10.7.
